In all, about 68,000 sequences were measured (“fluorescence intensity (a.u.)”: median about 9,100, highest 2% from about 16,000 on). The entries come from a sample that favours the highest values as a whole.

OsWRKY34, sequence (Q0JBA9 entry or part of it): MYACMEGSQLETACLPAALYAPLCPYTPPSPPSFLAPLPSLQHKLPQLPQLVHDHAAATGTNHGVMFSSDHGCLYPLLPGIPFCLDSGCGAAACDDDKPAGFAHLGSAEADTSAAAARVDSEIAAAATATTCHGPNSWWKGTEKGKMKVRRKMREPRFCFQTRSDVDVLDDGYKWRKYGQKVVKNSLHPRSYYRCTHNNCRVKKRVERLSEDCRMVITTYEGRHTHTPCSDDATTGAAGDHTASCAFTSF

This assay concerns the target OsWRKY34 (Oryza sativa, UniProt Q0JBA9 1-250). In words: protein-binding microarray (RPBM); PBS, 2% BSA, 51.3 ng/ul salmon testes DNA, 50 uM zinc acetate, 200 nM TF, 25 C, 1 h; high values mean tight binding. The conditions noted are these: protein: recombinant; tags: N-terminal polyhistidine and DsRed monomer fusion (pET32a); label: CyDye5-dUTP incorporated in the synthesized complementary strand; 3' TTTTT single-stranded linker to array surface; dsDNA, one strand shown. In outline:
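The binding signal is fluorescence intensity per array feature (arbitrary units). Readings came from an Axon 4000B scanner after a washed, 2% BSA-blocked, double-stranded custom Agilent array had been incubated for 1 h at 25 °C with 200 nM protein and 50 µM zinc acetate. The protein was a Ni–NTA-purified transcription factor fused N-terminally to polyhistidine and DsRed, expressed in E. coli BL21-CodonPlus.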
For “TAAGACGTTTTGACTTTGGTCAAACTGTTTGGTCAAAGTCCGGAGTCACCTAGTGCAG”, the binding signal is 10600 fluorescence intensity (a.u.). To “CTTGTCTCTCTTTCTCTTTCTCTCTCTCTCACCTGTTATTCGGAGTCACCTAGTGCAG” belongs 9740 fluorescence intensity (a.u.). Turning to “TGGATTTGGCGGCGGCGGCGGCTTCGAGGGGAGGGGCTCTCGGAGTCACCTAGTGCAG”, the binding signal is 15300 fluorescence intensity (a.u.).

“TGACACCGTTGACTTTTTTGTCTAAAGTTTAACCATTCGTCGGAGTCACCTAGTGCAG”: the binding signal was 32400 fluorescence intensity (a.u.). To “TATCGTGCTTCCATGTGCACAGATCGATCAAACTCGCATGCGGAGTCACCTAGTGCAG” belongs 9270 fluorescence intensity (a.u.). With “GGTGGGAGCACGATGCGGGACGTGGGGTGGGATCGGAAGCCGGAGTCACCTAGTGCAG” the figure was 8590 fluorescence intensity (a.u.); with “CTCGCTTTTCTCTTTTTTGATACTGTCTCGTGGTTTCTTGCGGAGTCACCTAGTGCAG”, 18400 fluorescence intensity (a.u.).

Regarding “TCACTTTTTTTTCCATTCATTGTATGATTTCTTCTATTATCGGAGTCACCTAGTGCAG”, the binding signal was 10900 fluorescence intensity (a.u.). With “ATTTGTTTGTTTTTTTAATAAATGATGTTGTTGACTTTTACGGAGTCACCTAGTGCAG” the figure was 9030 fluorescence intensity (a.u.); with “ATTAGGGATAACCGTCACTGTTTGTTGCTGTTTTTATGTTCGGAGTCACCTAGTGCAG”, 9960 fluorescence intensity (a.u.).

Turning to “ACACTACCTTAAAGAAACATCAGTGACATCTCCATCACTCCGGAGTCACCTAGTGCAG”, the binding signal is 8750 fluorescence intensity (a.u.). With “GTGGTGTAGTGGGAGCGGCCGAGATGGGGCGTCGACGGGGCGGAGTCACCTAGTGCAG”, the binding signal is 8770 fluorescence intensity (a.u.). To “GGCGGCGGTGATTCGGGGATGCGGCGCGGCGGGGAGGAGGCGGAGTCACCTAGTGCAG” belongs 10100 fluorescence intensity (a.u.). To “ACACGATATAGTCATTGCAATTATCACGGATCCAGGTCCTCGGAGTCACCTAGTGCAG” belongs 8560 fluorescence intensity (a.u.); to “ATATAGCTTGCTTGTTCGGTTGTTCCACTGTTCCGTGAGGCGGAGTCACCTAGTGCAG”, 8310 fluorescence intensity (a.u.); to “GTTTTACATTTGTCCTAAATCAAACATATCTATCTTTGACCGGAGTCACCTAGTGCAG”, 8180 fluorescence intensity (a.u.). To “TCTTTTGTCACATCTTTATAATATTGCCCATGGCACATACCGGAGTCACCTAGTGCAG” belongs 8490 fluorescence intensity (a.u.); to “GATGCATTTTTGTCTGGGCGTTGTCCTTGTGGAAGCATCTCGGAGTCACCTAGTGCAG”, 10000 fluorescence intensity (a.u.). With “TATATCACATTTAATTATTTTTCCCATGTTCTTGTTTTAACGGAGTCACCTAGTGCAG”, the binding signal is 9480 fluorescence intensity (a.u.). To “TCTCCTCACCGGCCCCTCTTCCCCTTCGATTCTGGCGGCTCGGAGTCACCTAGTGCAG” belongs 8880 fluorescence intensity (a.u.). To “GTTGACTTTTTTAAACATGTTGGACCGTTCGTCTTATTCACGGAGTCACCTAGTGCAG” belongs 9150 fluorescence intensity (a.u.); to “TCGTTCTTGGCTGGGTTTGGTTTGGTTTGGTTTGGTCTCGCGGAGTCACCTAGTGCAG”, 45500 fluorescence intensity (a.u.). To “TGGAAGTCTGGAAGGCGCTGTACCTTCGTCTCGCCCGTCACGGAGTCACCTAGTGCAG” belongs 8650 fluorescence intensity (a.u.); to “GTGTGTGCATGCTGATAGCTTGGTCTCTTGAGGATAATTGCGGAGTCACCTAGTGCAG”, 9730 fluorescence intensity (a.u.).

For the sequence “ATATAGCCTACTACTAGCTCCAAATCATCTATAGTCAATGCGGAGTCACCTAGTGCAG”, the binding signal was 8120 fluorescence intensity (a.u.).

For the sequence “TGTAGTCCCGCGTCGCACGGCATCCGGCCGGCCTCTCCTACGGAGTCACCTAGTGCAG”, the binding signal is 8760 fluorescence intensity (a.u.). To “TCGTTGGTGGGTAGGTGGTGGAGATGGTGGTGGCGGCGGGCGGAGTCACCTAGTGCAG” belongs 15600 fluorescence intensity (a.u.).

“CTCTCTCCGTATTATAATGTATGATGCCGTTGACTTTTTGCGGAGTCACCTAGTGCAG”: the binding signal was 35200 fluorescence intensity (a.u.). With “ATCGCTGGCTTATCATACTCTATTATACCTGCTCTAAGGACGGAGTCACCTAGTGCAG” the figure was 10000 fluorescence intensity (a.u.); with “GTATTTTAAGCATATTTTTTCGTTTTTTATATTTGTAAAACGGAGTCACCTAGTGCAG”, 11000 fluorescence intensity (a.u.). Consider “CACACCTCGCCTCCTCCTCGGCTTGGATCTCGCCGCATCACGGAGTCACCTAGTGCAG”, for which the binding signal is 8210 fluorescence intensity (a.u.). On to “CTACTTTACCAGCTCATCTATCACATCTTAACTGTATTTTCGGAGTCACCTAGTGCAG”, for which the binding signal is 10300 fluorescence intensity (a.u.).

As to “CCGCCGCTCCACCGTCTCAGCCATCGCCACCGCCCGCAGCCGGAGTCACCTAGTGCAG”, the binding signal is 8400 fluorescence intensity (a.u.).

As for “GAATGGTCAAACACGTACTAAAAAAGTCAACGGTGTCAAACGGAGTCACCTAGTGCAG”, the binding signal is 17500 fluorescence intensity (a.u.). For “TATCATTATGTCCGAACGGTATACCTTCTTGTATCATTTCCGGAGTCACCTAGTGCAG”, the binding signal was 11200 fluorescence intensity (a.u.).

For “CCTCGTACGTGTTGGTGTTGCCAAGCCCAAGCCAGTAGTACGGAGTCACCTAGTGCAG”, the binding signal was 8990 fluorescence intensity (a.u.). Regarding “CGGACCCCATACACCTCCGCCCGATTCCCGACGCAAATCCCGGAGTCACCTAGTGCAG”, the binding signal is 9260 fluorescence intensity (a.u.). With “ATATTTGACCGTTTGTCTTTTTCAAAAACTTTTGTGAAATCGGAGTCACCTAGTGCAG” the figure was 9920 fluorescence intensity (a.u.).

Regarding “TAGGTGTGGTGTGTGGAGAAGCGGTGGACCGACCGACGACCGGAGTCACCTAGTGCAG”, the binding signal was 8450 fluorescence intensity (a.u.).

Turning to “CCGACTGCTCAATCACCACCGGTCTGACCGGCTACCAGAGCGGAGTCACCTAGTGCAG”, the binding signal is 17200 fluorescence intensity (a.u.).

With “TGACTTTTTAGCATATGTTTGACCGCTCGTCTTATTCAAACGGAGTCACCTAGTGCAG”, the binding signal was 8220 fluorescence intensity (a.u.). To “ATACGTCATTTGTATTTGAGTCGGTTTTTAAGTTCCTCCGCGGAGTCACCTAGTGCAG” belongs 12200 fluorescence intensity (a.u.); to “GAATTAAACTTTGCATGGTTTCTGTTTGGTCAAACTTCTCCGGAGTCACCTAGTGCAG”, 9130 fluorescence intensity (a.u.).

The record behind these values is article PMC7819943, “Rice protein-binding microarrays: a tool to detect cis-acting elements near promoter regions in rice”.
